The record followed here is PubChem BioAssay AID1259313 (Sanford-Burnham Center for Chemical Genomics, 2017).

Screen size: about 340,000 compounds; about 8,500 (2.5%) were called active. This excerpt belongs to a sample that is enriched for actives. Values without a mark were called inactive.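 Rule for the calls: active = melting temperature shift of at least 10% of the positive control shift, at one fixed dose; inactive = the rest.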

The test has as its system Glutamate receptor ionotropic, NMDA 3A (GRIN3A) ligand-binding domain. As to the kind of experiment: NR3A LBD thermal stabilization by compounds – biophysical, differential scanning fluorimetry, uHTS, primary screen (AID 1259313). To be noted: at 25 µM, hits give high values, 0% = protein alone, 100% = glycine-bound protein. A general note: Differential scanning fluorimetry follows unfolding on heating by fluorescence.
As for `Cc1ccc(C(=O)N/N=C/c2cccc3ccccc23)cn1`, the Tm shift relative to glycine control was -0.89%.

Take `Cc1cc(C)cc(NC(=S)NCCc2c[nH]c3ccccc23)c1`: the Tm shift relative to glycine control was 20.2% (active). As to `CCc1nc(Nc2ccc3nccnc3c2)c2oc3ccccc3c2n1`, the Tm shift relative to glycine control was -14.2%. Consider `CCCCN(CC)C(=S)Nc1ccc2nc3n(c(=O)c2c1)CCCCC3`, for which the Tm shift relative to glycine control was 11% (active).

As for `CCN1CCN(c2nc(Nc3cccc(F)c3)nc(N)c2[N+](=O)[O-])CC1`, the Tm shift relative to glycine control is 0.95%. As to `CC(=O)c1ccc(N2CCN(C(=O)C3CCN(S(=O)(=O)c4ccc5c(c4)CC(C)N5C(=O)C4CC4)CC3)CC2)cc1` (stereo unspecified), the Tm shift relative to glycine control was 1.27%. With `O=C1CC(c2c(F)cccc2Cl)C(n2cncn2)C(O)=C1C1NCCc2ccccc21` (stereo unspecified), the Tm shift relative to glycine control is -0.39%. The figure for `Cc1ccc(S(=O)(=O)N2CCN(CC(=O)N/N=C/c3ccc(Br)s3)CC2)cc1` is 0.82%; for `Cc1ccc(-n2nc3ccc(NC(=O)/C=C/c4ccco4)cc3n2)cc1C` it is 32.1% (active). As for `Cc1cccc(N=C2NN=C(c3c[nH]c4ccccc34)CS2)c1`, the Tm shift relative to glycine control was 19.3% (active). Regarding `COc1ccc(-c2cc(C(=O)Nc3ccccc3O)c3ccccc3n2)cc1`, the Tm shift relative to glycine control is 21% (active). As to `COc1cc2c(-c3ccc4c(c3)OCO4)c(-c3ccsc3)oc(=O)c2cc1OC`, the Tm shift relative to glycine control was 12.9% (active). With `CCc1cc2c(SCC(=O)Nc3ncc(Cl)c(C)c3Cl)ncnc2s1`, the Tm shift relative to glycine control was -1.41%.

With `Cn1nc(C(=O)OCC(=O)N(Cc2ccccc2)C(C)(C)C)c2ccccc2c1=O`, the Tm shift relative to glycine control is 0.45%.

Turning to `CC(C)c1c(C(=O)N/N=C/c2ccccc2C(=O)O)nnn1-c1nonc1N`, the Tm shift relative to glycine control is -7.76%. Turning to `CCc1ccc(NC(=O)C(C)OC(=O)/C=C/c2cccc([N+](=O)[O-])c2)cc1` (stereo unspecified), the Tm shift relative to glycine control was 0.39%. The figure for `Cc1ccc(S(=O)(=O)N2CCCCC2)cc1C(=O)N1CCN(CCO)CC1` is 2.45%; for `Cc1ccc(CN2CCC(N3CCC(C(=O)NCC4CCCO4)CC3)CC2)o1` (stereo unspecified) it is 0.34%; for `O=C(CN1C(=O)CCS(=O)(=O)c2ccccc21)NCc1ccc(F)cc1` it is -2.05%.

With `CCOc1ccccc1Nc1nnc(SCC(=O)NCC2CCCO2)s1` (stereo unspecified), the Tm shift relative to glycine control was 5.39%. For the compound `CCOc1cc(/C=C(/C#N)c2ccc(Cl)cc2)cc(Cl)c1OCC(=O)O`, the Tm shift relative to glycine control is -1.37%.

As for `CC(NC(=O)c1ccccc1SCC(=O)N1CCCC1)c1ccccc1` (stereo unspecified), the Tm shift relative to glycine control was 1.13%.

For the compound `O=C(CN1C(=O)CC(c2ccccc2)S(=O)(=O)c2ccccc21)NC1CCCC1` (stereo unspecified), the Tm shift relative to glycine control was -2.04%. With `CC(C)(C)C(=O)COC(=O)c1cc(S(=O)(=O)N2CCCCC2)ccc1N1CCOCC1`, the Tm shift relative to glycine control was -1.85%. For the compound `Cc1cc(Nc2cccc(C)c2C)n2ncnc2n1`, the Tm shift relative to glycine control was 1.12%. For `COC(=O)c1ccc(NC(=O)C(C)N2C(=O)c3ccccc3C2=O)cc1` (stereo unspecified), the Tm shift relative to glycine control is -0.85%. On to `Nc1ncnc(Nc2cccc(Cl)c2Cl)n1`, for which the Tm shift relative to glycine control is -0.42%. For the compound `COc1cc(C(=O)Nn2c(CC(C)C)nc3ccccc3c2=O)cc(OC)c1OC`, the Tm shift relative to glycine control was -0.54%. Take `COc1ccc(CN2CC(C(=O)NCCc3ccc(Cl)cc3)CC2=O)cc1` (stereo unspecified): the Tm shift relative to glycine control is -2.13%. With `O=C(Nc1cc(C(F)(F)F)ccc1Cl)C(=O)N1CCCCC1`, the Tm shift relative to glycine control is -10.1%. Regarding `COC(=O)c1nc(NC(=O)c2ccccc2)n[nH]1`, the Tm shift relative to glycine control was -2.48%. `COc1ccc(/C=C/CN2CCCC(C(=O)c3cc(F)ccc3F)C2)cc1` (stereo unspecified): the Tm shift relative to glycine control was -1.5%. As for `CCOC(=O)c1cc(=O)c2ccc(OCc3ccccc3)cc2o1`, the Tm shift relative to glycine control is 2.08%.

For `COc1ccc(CCC(=O)OCC(=O)Nc2ccc(C)c(S(=O)(=O)N(C)C)c2)cc1`, the Tm shift relative to glycine control was -3.89%. As for `Cc1nc2ccc(C(=O)N/N=C/c3ccc(O)cc3)cc2[nH]1`, the Tm shift relative to glycine control is -4.58%. The figure for `CCOC(=O)c1nn(-c2ccccc2F)c2nc(Nc3ccccc3)cc(=O)n12` is 0.55%; for `CCOC(=O)NC(=O)CSc1nnc(SCCC(=O)O)s1` it is -2.83%. The figure for `CCCCC/C=C/C1=CC(=O)C[C@H](c2ccc(Cl)cc2)C1` is -2.27%; for `O=C(NCCNc1ccc([N+](=O)[O-])cc1)c1cccc2c(Br)cccc12` it is 23.8% (active).

Consider `COCc1[nH][nH]c(=O)c1C=Nc1ccc(F)cc1F`, for which the Tm shift relative to glycine control was -2.69%. For `COc1ccc(C(=O)N2CCC(C(=O)Nc3cccc(C)c3)CC2)cc1OC`, the Tm shift relative to glycine control was -0.09%. For the compound `CCOC(=O)N1CCN(C(=O)c2ccccc2SCC(=O)NCC2CCCCC2)CC1`, the Tm shift relative to glycine control was 0.96%. Turning to `COc1cc(C#Cc2ccc3cc(CCCO)oc(=O)c3c2)cc(OC)c1`, the Tm shift relative to glycine control is -0.81%. Regarding `O=C(Nc1ccccc1F)c1cc(S(=O)(=O)N2CCCCC2)cs1`, the Tm shift relative to glycine control is -1.16%. The figure for `CN(C)c1ccc(NC(=S)N(CCc2ccccc2)C2CC(=O)N(c3c(Cl)cccc3Cl)C2=O)cc1` (stereo unspecified) is -2.73%. On to `O=C(Nc1ccccc1C(F)(F)F)c1cc(-c2ccc(O)cc2)on1`, for which the Tm shift relative to glycine control was 12.7% (active).

Turning to `CCC1SC2=NCCN2C1(O)c1ccc(Cl)cc1` (stereo unspecified), the Tm shift relative to glycine control was -1.83%. On to `O=C(Nc1ccc(C(=O)O)cc1)/C(=C/c1ccc([N+](=O)[O-])cc1)NC(=O)c1ccccc1`, for which the Tm shift relative to glycine control was 0.77%. In the case of `Cc1ccc(S(=O)(=O)N2CCN(C(=O)c3cc(S(=O)(=O)N4CCOCC4)ccc3F)CC2)cc1`, the Tm shift relative to glycine control was -1.16%. Take `Cc1ccc(O)c(/C=N/NC(=O)COc2ccc3c(C)cc(=O)oc3c2)c1`: the Tm shift relative to glycine control is 16.8% (active). Consider `c1ccc(-c2cc(N3CCCCC3)c3ccccc3n2)cc1`, for which the Tm shift relative to glycine control was 0.96%. Under `CCn1c(O)c(N=NC(=O)c2cccc(S(=O)(=O)N3CCCCC3)c2)c2ccccc21` stands -34.1%; under `CSCCC(NC(=O)c1ccccc1)C(=O)N1CCN(Cc2ccc(Cl)cc2)CC1` (stereo unspecified), 18.1% (active). For the compound `O=C(Nc1ccc(Sc2ccc(Br)cc2)cc1)c1ccco1`, the Tm shift relative to glycine control was 11.6% (active).

Turning to `N#Cc1c(N)sc2c1CCN(C(=O)OCc1ccccc1)C2`, the Tm shift relative to glycine control was -2.92%.

`O=[N+]([O-])c1ccc(C=NN=Cc2ccc([N+](=O)[O-])cc2)cc1`: the Tm shift relative to glycine control was 12.6% (active). For `COc1ccc(OC)c(S(=O)(=O)N2CCCC(C(=O)NCCc3ccccc3)C2)c1` (stereo unspecified), the Tm shift relative to glycine control is 0.67%. Regarding `Cc1ccc(S(=O)(=O)N(C)c2ccc(OCC(=O)NC3=NCCS3)cc2)cc1`, the Tm shift relative to glycine control is -0.31%.

With `O=C(CC1C(=O)NCCN1CC(c1ccccc1)c1ccccc1)NCCc1cn[nH]c1` (stereo unspecified), the Tm shift relative to glycine control is -1%.

Consider `Cc1cc(Cl)ccc1OCCCC(=O)Nc1cccc(-n2cnnn2)c1`, for which the Tm shift relative to glycine control is 4.11%. As to `C=CCN(c1ccc(Cl)cc1)S(=O)(=O)c1cccc(C(=O)OCC(=O)N(C)C)c1`, the Tm shift relative to glycine control was -2.3%.
